FBPA Giardia inh – inhibitors of Giardia lamblia fructose-1,6-bisphosphate aldolase; A8B2U2; purified Giardia FBPA; Potency, µM (series often up to 59.6 µM), for the others: top-dose activity, negative = inhibition, usual class: inhibitors; 290,000 tested, 0.71% active; AID 2451; further: potency means the concentration at half of the fitted maximal effect; on the % scale 0 is the no-effect control and ±100 the full control effect; nearly all actives have a fitted effect of over 55% in size
Target sequence (A8B2U2 whole entry, looked up): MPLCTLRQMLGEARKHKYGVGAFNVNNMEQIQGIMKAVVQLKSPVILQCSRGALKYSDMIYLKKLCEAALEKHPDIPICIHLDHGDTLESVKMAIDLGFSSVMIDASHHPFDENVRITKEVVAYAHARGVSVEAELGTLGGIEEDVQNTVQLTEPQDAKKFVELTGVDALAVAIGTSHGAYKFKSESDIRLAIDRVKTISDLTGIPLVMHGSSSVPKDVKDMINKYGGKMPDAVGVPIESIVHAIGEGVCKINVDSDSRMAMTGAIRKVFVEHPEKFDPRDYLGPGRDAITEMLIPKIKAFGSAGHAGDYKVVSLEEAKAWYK
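40 nM FBPA preincubated 10 min at RT with compound (up to 57.5 uM final), then substrate plus GAPDH/TPI/NAD/arsenate coupling and diaphorase/resazurin added. Fluorescence read after 20 min at RT, 525/598 nm.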
Cycloheximide cs – counter-screen for Shiga toxin inhibitors: cycloheximide protein synthesis inhibition. max response, %. AID 2314. cell reporter, cycloheximide protein synthesis inhibition counterscreen. 300,000 tested, 12% active; in the data active means max response mostly above about 13%, no sharp cut-off; inactive means mostly below about 14%; further: read at 38.3 µM for the half of the compounds with a filed dose; 0% is about no effect
Pf growth 96h – P. falciparum growth inhibition at 96 hour, primary screen for plastid delayed-death inhibitors. P. falciparum luciferase reporter growth, 96 h. Potency, µM (top dose mostly 28.7 µM), inactives show top-dose activity change, negative = inhibition, actives largely listed as inhibitors. 320,000 tested, 6.9% active; further: potency means the concentration at half of the fitted maximal effect; on the % scale 0 is the no-effect control and ±100 the full control effect
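Readout is luminescence from an integrated firefly luciferase in P. falciparum. Red cells, 2% hematocrit and 0.05% parasitemia final, were cultured with compound through two parasite generations (96 hours) at 37 C, 5% CO2.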
NS1 inh – inhibitors of influenza NS1 protein function; Potency, µM (series often up to 46.1 µM), inactives show at the highest dose activity, positive = more growth; 270,000 tested, 0.4% active; calls by dose curve; further: potency means the concentration at half of the fitted maximal effect; actives are rising curves; nearly all actives have a fitted effect of over 50% in size
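S. cerevisiae expressing influenza A NS1, grown in glucose, washed, then diluted 1:100 into pH 6.0 -URA galactose medium with 23 nl compound. Growth recovery read as OD600; NS1-free strain serves as control.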
Pf growth 48h – P. falciparum growth inhibition at 48 hours (one generation) | P. falciparum luciferase growth in erythrocytes, 48 h | Potency, µM (doses to about 28.7 µM), for inactives: top-dose activity change, negative = inhibition, hits mostly inhibitors | 310,000 tested, 5.9% active | AID 504832; further: potency means the concentration at half of the fitted maximal effect; on the % scale 0 is the no-effect control and ±100 the full control effect
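Luciferase-expressing P. falciparum in infected erythrocytes (2% hematocrit, 0.1% parasitemia final) in RPMI 1640/0.5% Albumax were exposed to compound for 48 hours at 37 C, 5% CO2; growth read as luminescence.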
Shiga toxin inh – Shiga toxin inhibition; Vero cells, Shiga toxin protein synthesis inhibition reporter; inhibition, % at 38.7 µM; 290,000 tested, 9.2% active; in the data active means inhibition mostly above about 28%, no sharp cut-off; inactive means mostly below about 43%; further: 0% is about no effect
* hit, by the source's call; ? = inconclusive; . = not tested or not shown; [ ] = remark or other dose. Rows were chosen to be rich in hits. Some 21% of all compounds tested hit in one or more screens of this group. Unless noted, the call rests on the fitted dose curve; in most records, active means well fitted curve in the direction sought with a large enough effect; inconclusive means small, poorly fitted or top-dose-only effect, or another doubt; inactive means no such curve, though single readings can be large; an effect the other way counts as inactive or inconclusive.

SMILES	FBPA Giardia inh	Cycloheximide cs	Pf growth 96h	NS1 inh	Pf growth 48h	Shiga toxin inh
CCS(=O)(=O)n1nc(-c2ccco2)nc1SC	28µM*	7	-20%	-3%	?	42
Cc1cc(CC(C)C)n(-c2nc3ccccc3c(=O)n2OCc2ccccc2)n1	-1%	31*	12µM*	-46%	?	45
Cc1[nH]c2ccccc2c1/C=C/c1cc[n+](C)cc1	-1%	-1	0.15µM*	-1%	0.41µM*	-13
COc1ccc(CCNc2nc(-c3ccco3)cc(C(F)(F)F)n2)cc1OC	-2%	-2	?	-3%	?	-22
CN1C(=O)/C(=C/C=C2/CCCN2C)N(C)C1=S	?	16	1.5µM*	2%	38%	9
CC(C)NC(=O)CSc1nnc2sc3ccccc3n12	13%	27*	-3%	5%	40%	24
CCN(CC)S(=O)(=O)c1ccc2c(c1)nc(-c1ccccn1)n2C	3%	23*	66%	-4%	87%	83*
COCCN1C(=S)NC(c2cccc(C(F)(F)F)c2)C(C(=O)N2CCOCC2)=C1C (stereo not given)	1%	-1	-11%	3%	-5%	6
O=C(Nc1ccc2c(c1)OCCO2)c1cccc(S(=O)(=O)N2CCCCC2)c1	-9%	20*	.	13%	16%	84*
O=C(Oc1ccc(OC(=O)c2ccco2)c(S(=O)(=O)c2ccc(Cl)cc2)c1)c1ccco1	5%	-2	10µM*	4%	4%	-9
Cc1ccc(CNC(=O)[C@@H](NC(=O)C2CCN(C(=O)[C@@H](N)CC(C)C)CC2)C(C)C)cc1	?	-4	-9%	4%	2%	-12
C(=N\NC1=NCCCCC1)/c1c[nH]c2ccccc12	-15%	21*	-29%	-2%	157%	32
CCc1ccc(OCC2c3cc(OC)c(OC)cc3CCN2C(=S)NCCOC)cc1 (stereo not given)	-4%	-2	10µM*	5%	?	-14
O=C(c1cc(-c2ccc(Cl)c(Cl)c2)on1)N1CCN(c2ccccc2)CC1	4%	3	-3%	-2%	29%	34
Cc1ccc(C(=O)Cn2c(=N)n(CCN3CCOCC3)c3ccccc32)cc1	.	.	?	.	9.3µM*	.
O=C(OCCN1CCOCC1)c1ccc2c(c1)OCCO2	-2%	53*	160%	5%	84%	75*
COc1cc(O)c2c(=O)c3c(OC)c(O)ccc3oc2c1	1%	37*	60%	2%	106%	56*
Cc1cccc(NS(=O)(=O)c2ccc(C(=O)N3CCC3)cc2)c1C	.	.	4%	.	8%	.
COc1cc(CNc2ccc3[nH]c(=O)[nH]c3c2)cc(Br)c1OCC(=O)NC(C)(C)C	-12%	3	?	6%	.	6
CCOCCc1nnc(NC(=O)C2CCN(C(=O)c3ccco3)CC2)s1	-7%	-3	?	7%	-13%	-1
Cc1cccc2nc3c(nc12)CCCC3	5%	-2	21%	2%	4%	-15
CN(C)c1ccc(-c2cc(O)c3ncccc3c2)cc1	.	.	5.2µM*	.	3.7µM*	.
O=C(CCCCCCC(=O)Nc1ccccc1)NO	.	.	0.13µM*	.	0.21µM*	.
Cc1sc(NC(=O)c2ccc(F)cc2)c(CN2CCCCCC2)c1C	-5%	43*	-14%	-11%	-23%	175*
COc1ccc(C(=O)CSC2=C(C#N)C3(CCCCC3)C(C#N)=C(N)N2)cc1	-4%	-5	4%	13%	12µM*	-18
SMILES	FBPA Giardia inh	Cycloheximide cs	Pf growth 96h	NS1 inh	Pf growth 48h	Shiga toxin inh
CNc1nc(-c2ccc(N(C)C)cc2)nc2ccccc12	-10%	.	.	.	.	.
c1csc(CNc2ccnc(-c3ccc4c(c3)OCO4)n2)c1	-14%	.	.	.	.	.
CCOc1ccc2nc(NC(=O)CSc3nc4cccnc4n3C)sc2c1	2%	-4	1%	-38%	5%	-20
Cc1ccc(C(=O)NCCNC(=O)COc2ccc(Cl)cc2)cn1	-11%	-3	?	3%	-4%	-9
CCc1cccc(NC(=O)C2CCCN(S(=O)(=O)c3cccs3)C2)c1 (stereo not given)	-4%	3	43%	13%	?	12
Cc1ccc(S(=O)(=O)N[C@H]2COC(=O)CC=C[C@@H](C)[C@H]3C=C[C@H](O)[C@@H](COC(=O)CC=C[C@H]2C)O3)cc1	3%[12.9 µM]	.	.	.	.	.
Nc1c(C(=O)Nc2ccccc2Cl)nnn1-c1ccc2c(c1)OCCO2	3%	33*	?	-2%	228%	65*
O=C(NCc1csc(-c2cccs2)n1)c1ccccc1	10%	32*	105%	-8%	50%	38*
CN(CC(=O)Nc1cccc(F)c1)C(=O)c1cccnc1Sc1ccccc1Cl	.	.	21%	.	?	.
N/C(=N\OC(=O)c1cccnc1)c1ccccc1Cl	7%	27*	-21%	.	74%	84*
COC(=O)[C@@H]1C[C@@H](c2ccccc2)[C@H](C)C1(C)C	.	.	13%	.	-1%	.
Cc1cccc(C)c1NC(=O)C1=C(O)c2sccc2N(C)S1(=O)=O	23%	-6	-15%	.	221%	2
CCOC(=O)c1ccc(NC(=O)Nc2ccc(OC)c(OC)c2)cc1	-4%	-1	13%	-27%	?	-4
CCC1=Nc2cc(C(=O)NCC3CCCO3)ccc2Sc2ccc(Cl)cc21 (stereo not given)	-5%	-2	?	10%	?	27
O=C(Nc1ccccc1)c1ccc2c(c1)CCN2S(=O)(=O)c1ccccc1	.	12	92%	8%	3.7µM*	-4
Cc1cc(C(=O)N/N=C/c2ccc3ccccc3c2)n[nH]1	.	23*	?	2%	14%	30*
O=C(NC(=S)Nc1ccc(CN2CCOCC2)cc1)c1ccc(-c2ccc(Cl)cc2)o1	-5%	-1	?	1%	5%	17
O=C(CSc1ccccc1)NCCCc1ccccc1	2%	9	15µM*	.	6%	11
CC1CN2C(CCC(C)C2c2ccc(Br)cc2)C(=O)O1 (stereo not given)	0%[12.9 µM]	.	.	.	.	.
Cc1cccc(C)c1NC(=O)c1cccc(COc2cc(Cl)ccc2Cl)c1	4%	29*	?	-1%	?	62*
CCC(C)c1ccc(NC(=S)NCCn2cc(Cl)cn2)cc1 (stereo not given)	-9%	8	?	-38%	9.3µM*	14
CC(OC(=O)c1nc(Cl)ccc1Cl)C(=O)Nc1ccccc1F (stereo not given)	.	.	56%	.	54%	.
Cn1c(NNC(=O)CCC2CCCCC2)cc(=O)n(C)c1=O	-20%	-2	-25%	-17%	17%	-19
CCN(CC(=O)NC(c1ccccc1)c1ccccc1)Cc1nc2ccccc2c(=O)[nH]1	1%	-2	7.4µM*	-4%	12µM*	12
N#Cc1nc(COc2ccccc2)oc1N1CCCCC1	5%	51*	-2%	-99%	.	83*

Screening results as filed in PubChem.
